PubChem BioAssay (NCI)
Compounds without any hit were thinned out: in the full panel of roughly 83,000, 20% have a hit.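 A percent growth of 40 corresponds to 60% growth inhibition; 0 means no net growth; -100 means all cells died. Active threshold: below 10.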 Unmarked numbers belong to inactive results. Calls of active or inactive are those of the source.

How the values were obtained:
Assay in all cases: NCI-60 one-dose screen, 48 h (100 = growth as untreated, 0 = no growth, -100 = all killed)
Conditions in all cases: 10 µM unless noted
DU-145 prostate = tested on: DU-145 prostate
K-562 leukemia = tested on: K-562 leukemia
MALME-3M melanoma = tested on: MALME-3M melanoma
MDA-MB-231 breast = tested on: MDA-MB-231 breast
RXF 393 renal = tested on: RXF 393 renal
SF-268 CNS = tested on: SF-268 CNS
SF-295 CNS = tested on: SF-295 CNS
SF-539 CNS = tested on: SF-539 CNS
UACC-257 melanoma = tested on: UACC-257 melanoma
M14 melanoma = tested on: M14 melanoma
HCT-15 colon = tested on: HCT-15 colon
HT29 colon = tested on: HT29 colon
SNB-75 CNS = tested on: SNB-75 CNS
U251 CNS = tested on: U251 CNS
PC-3 prostate = tested on: PC-3 prostate
SK-MEL-5 melanoma = tested on: SK-MEL-5 melanoma
UACC-62 melanoma = tested on: UACC-62 melanoma
LOX IMVI melanoma = tested on: LOX IMVI melanoma
SK-MEL-28 melanoma = tested on: SK-MEL-28 melanoma
SNB-19 CNS = tested on: SNB-19 CNS

Row | Compound | growth (DU-145 prostate) | growth (K-562 leukemia) | growth (MALME-3M melanoma) | growth (MDA-MB-231 breast) | growth (RXF 393 renal) | growth (SF-268 CNS) | growth (SF-295 CNS) | growth (SF-539 CNS) | growth (UACC-257 melanoma) | growth (M14 melanoma) | growth (HCT-15 colon) | growth (HT29 colon) | growth (SNB-75 CNS) | growth (U251 CNS) | growth (PC-3 prostate) | growth (SK-MEL-5 melanoma) | growth (UACC-62 melanoma) | growth (LOX IMVI melanoma) | growth (SK-MEL-28 melanoma) | growth (SNB-19 CNS)
1 | C=C1C(=O)O[C@H]2[C@H]1CC/C(COC(=O)n1ccnc1C)=C\CC[C@@]1(C)O[C@@H]21 | 93.2% | 95.4% | 92.6% | 106% | 96.2% | 101% | 104% | 101% | 75.1% | 91% | 93.6% | 95.4% | 93.2% | 95.1% | 97.2% | 106% | 98.6% | 95% | 100% | –
2 | O=C1C(Cl)=C(Nc2cccc3cc4ccccc4nc23)C(=O)c2ccccc21 | 44% | 27.9% | 48.9% | 44% | 65.2% | 45% | 53.8% | 40.7% | 45.6% | 56.4% | 41.4% | 4.99% (active) | 71.9% | 41.8% | 42% | 69.5% | 70.1% | 33.9% | 102% | –
3 | Cc1ccc(-c2cn3cc([N+](=O)[O-])ccc3n2)cc1 | 68.8% | 82% | 103% | 79.1% | 90.4% | 77.3% | 101% | 91.2% | 87.4% | 72.5% | 80.2% | 91.6% | 77.5% | 85.6% | 77.1% | 58.9% | 82.6% | 58.3% | – | –
4 | CC(C)(C)C(=O)Nc1nc2c(s1)CCc1ccn(S(=O)(=O)c3ccccc3)c1-2 | 99.1% | 69% | 99.6% | 95.8% | 116% | 89.5% | 91.7% | 99.4% | 95% | 96.1% | 92.8% | 79.5% | 89.6% | 94.1% | – | 99.9% | – | 84.5% | – | 116%
5 | C#C[C@@]1(O)[C@@H](CO)O[C@@H](n2cc(C(F)(F)F)c3c(N)ncnc32)[C@@H]1O | 10.2% | 5.44% (active) | -22% (active) | 14% | -30.3% (active) | 11.9% | 7.42% (active) | -25.3% (active) | 21% | 9.25% (active) | 3.11% (active) | 0.254% (active) | -54.8% (active) | – | 14% | -65.5% (active) | -1.29% (active) | -23.6% (active) | 28.1% | 10.7%
6 | COc1ccc2c(c1)nnc1c3cccnc3[nH]c21 | -18.3% (active) | -41.1% (active) | 11.4% | 0.316% (active) | -67.2% (active) | -24.8% (active) | 39.8% | -48.7% (active) | 33.5% | 4.79% (active) | 12.2% | -27.1% (active) | -14.2% (active) | -4.49% (active) | 29.3% | 46.2% | -0.424% (active) | -30.8% (active) | 31.9% | –
7 | CCN(CC)CCC(C(=O)O)(c1ccccc1)c1ccccc1 | 107% | 102% | 89.7% | 99.4% | 118% | 93.9% | 97% | 93.9% | 113% | 97% | 103% | 94.9% | 86.8% | – | 103% | 104% | – | 95.7% | 109% | 104%
8 | O=C1OC(N(Cc2ccc(Cl)cc2)c2ccccc2)c2ccccc21 (stereo not given) | 109% | 87% | 104% | 84.8% | 125% | 105% | 104% | 99.7% | 105% | 104% | 104% | 87.4% | 115% | – | 98.2% | 101% | 93.9% | 98.9% | 111% | 96.7%
9 | O=C(O)c1ccc(-n2cc(/C=N/Nc3ccccc3F)c(-c3ccc(O)cc3)n2)cc1 | 97% | 13% | 92.7% | 85.2% | 92.6% | 78.6% | 80.5% | 85.9% | 103% | 73.5% | 73.1% | 101% | 82.8% | – | 74.8% | 78% | – | 37% | 97.1% | 95.2%
10 | CCOC(=O)CSc1nnc(-c2cc3c([nH]c4ccccc43)c(-c3cccc(O)c3)n2)n1-c1ccc(C)cc1 | -0.541% (active) | 16.8% | 80.3% | 45% | 79.5% | 74.7% | 99.9% | 78% | 91.3% | 44.5% | 42.7% | 43% | 63.3% | – | 15.1% | 94.1% | 85.2% | 32.6% | 79.9% | 97.3%
11 | CN(C)c1ccc(/C=c2\s/c(=C\C(=O)C(C)(C)C)[nH]c2=O)cc1 | 93.1% | 111% | 93.6% | 118% | 122% | 93.5% | 94.9% | 96.6% | 96.1% | 101% | 95.5% | 91% | 94.3% | – | 85.2% | 101% | – | 87.1% | 104% | 97.5%
12 | O=C(C[n+]1ccccc1Cl)c1ccc2c(c1)CCCC2 | 97.1% | 82.9% | 81.8% | 99.7% | 95.8% | 99.5% | 99.4% | 97.6% | 101% | 86.2% | 102% | 79.7% | 88.4% | – | 87.3% | 98.4% | 106% | 101% | 105% | 108%
13 | COC1OCC(OS(=O)(=O)c2ccc(C)cc2)C(OC(=O)c2ccccc2)C1OC(=O)c1ccccc1 (stereo not given) | 66.6% | 37.8% | 37.3% | 57.2% | 49.6% | 62.4% | 30% | 39.2% | 71% | 34.3% | 38.3% | 7.49% (active) | 32.5% | – | – | 30.7% | 36.1% | 44.8% | 57.7% | 61.2%
14 | O=c1c2ccccc2sc2c(NCCN3CCOCC3)nc3ccccc3c12 | 56% | -11.7% (active) | 52.2% | 28.9% | 11.8% | 66.9% | -7.24% (active) | 47.3% | 79.8% | 5.59% (active) | 27.1% | 8.68% (active) | 42.8% | – | 43.2% | 54.8% | 33.3% | 5.67% (active) | 69.4% | 79.3%
15 | O=[N+]([O-])c1cccc(C(c2ccccc2)c2ccccc2)c1 | 110% | 73.7% | 97% | 83.1% | 102% | 99.8% | 76.7% | 101% | 102% | 97% | 95.3% | 79.8% | 86.4% | – | 70.4% | 101% | 86.7% | 87.3% | 107% | 97.3%
16 | CCCCOc1c(N)cccc1C(=O)OCCN(CC)CC | 103% | 80.4% | 100% | 99.3% | 100% | 95.1% | 103% | 104% | 100% | 99.5% | 109% | 85.8% | 102% | – | – | 105% | 95.2% | 102% | 112% | 99.9%
17 | COc1ccc(/C=C/C(=O)c2ccc(NC(=O)CSc3nnc(-c4cc(OC)c(OC)c(OC)c4)o3)cc2)cc1 | 4.04% (active) | -52.2% (active) | -70.7% (active) | -80.7% (active) | -84.3% (active) | -76.7% (active) | 57.6% | -90.3% (active) | 40.1% | -60.1% (active) | -79.6% (active) | -80.9% (active) | -89.7% (active) | – | -34.7% (active) | -84.2% (active) | -46.3% (active) | -69.4% (active) | -21% (active) | -48.7% (active)
